Laboratory results taken from PubChem BioAssay.
For some assays here: Results with a measured potency or affinity are listed apart. Activity calls are given as the source filed them. Unless noted, how the calls were made is not given here.

Experiments:
[1] = antimalarial activity against Dd2 strain (AID 2302;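 active means growth inhibition above 50% at the single 2 µM test dose, taken to imply half-maximal potency below 2 µM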;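 further: 0% = DMSO untreated growth and 100% = chloroquine plus artemisinin killed control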); details: P. falciparum Dd2 in RBCs, LDH growth readout, 72 h; at 2 µM; stronger effect = higher value
[2] = HepG2 cytotoxicity, primary screen, cytotoxicity control for P. falciparum antimalarial project, cell-based, ATP luminescence (AID 2303;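 active means inhibition above 50%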;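 further: 0% = DMSO wells and 100% = digitonin-killed cells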); details: HepG2 viability, 24-48 h, at 10 µM, stronger effect = higher value
[3] = biological target: L-lactate dehydrogenase (Plasmodium falciparum (isolate CDC / Honduras)) (UniProt Q27743); test: PfLDH activity inhibition – cell lysate, 3D7 strain, counter-screen for P. falciparum growth inhibition project (AID 2304);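 further: 0% = vehicle and 100% = reference inhibitor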; details: P. falciparum 3D7 crude extract, LDH APAD/NBT absorbance; at 2 µM; stronger effect = higher value
[4] = inhibition of 3D7 malaria parasite growth – strain 3D7 (AID 2306);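 further: 0% = DMSO wells and 100% = chloroquine plus artemisinin control wells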; details: P. falciparum 3D7 erythrocytic growth, LDH absorbance, 72 h; at 2 µM; stronger effect = higher value
[5] = biological target: Calcium-dependent protein kinase 1 (Plasmodium falciparum (isolate 3D7)) (UniProt P62344); test: PfCDPK1 kinase inhibitors, biochemical, TCAMS library (AID 1159585; cut-off not given, nearly all actives have IC50 up to about 0.98 µM;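 further: inhibitors leave more ATP so luminescence rises with inhibition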); details: recombinant PfCDPK1, Kinase-Glo ATP depletion luminescence
[6] = biological target: Plasmodium falciparum protein kinase 6 (PK6, PF3D7_1337100) (UniProt Q8IDW1); test: PfPK6 kinase inhibitors, biochemical, TCAMS library (AID 1159586); details: recombinant PfPK6, Kinase-Glo ATP depletion luminescence
[7] = biological target: Protein kinase 7 (PK7), Plasmodium falciparum 3D7 (PF3D7_0213400) (UniProt Q7YTF7); test: inhibition of Plasmodium PK7 catalytic activity – biochemical, TCAMS antimalarial set, Kinase-Glo luminescence (AID 1159587); details: recombinant PfPK7, Kinase-Glo ATP depletion luminescence
[8] = biological target: Calcium-dependent protein kinase 4 (Plasmodium falciparum (isolate 3D7)) (UniProt Q8IBS5); test: PfCDPK4 kinase inhibitors, biochemical, TCAMS library (AID 1159588; cut-off not given, nearly all actives have IC50 up to about 0.91 µM); details: recombinant PfCDPK4, Kinase-Glo ATP depletion luminescence
Chain of Calcium-dependent protein kinase 4 (Plasmodium falciparum (isolate 3D7)) (Q8IBS5 whole entry, looked up): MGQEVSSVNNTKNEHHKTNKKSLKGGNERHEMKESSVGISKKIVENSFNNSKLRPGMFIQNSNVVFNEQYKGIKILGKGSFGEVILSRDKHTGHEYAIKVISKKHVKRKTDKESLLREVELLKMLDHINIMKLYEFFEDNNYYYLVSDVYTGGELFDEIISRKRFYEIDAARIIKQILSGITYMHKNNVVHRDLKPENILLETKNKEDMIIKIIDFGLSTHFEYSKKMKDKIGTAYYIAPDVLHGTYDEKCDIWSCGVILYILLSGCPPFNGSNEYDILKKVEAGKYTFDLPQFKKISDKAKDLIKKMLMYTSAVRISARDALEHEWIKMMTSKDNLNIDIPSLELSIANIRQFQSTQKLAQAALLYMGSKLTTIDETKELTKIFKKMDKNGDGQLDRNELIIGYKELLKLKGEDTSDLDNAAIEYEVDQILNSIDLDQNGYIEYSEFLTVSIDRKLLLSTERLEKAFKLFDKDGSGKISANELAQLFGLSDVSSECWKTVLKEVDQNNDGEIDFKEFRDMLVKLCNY

Chain of Calcium-dependent protein kinase 1 (Plasmodium falciparum (isolate 3D7)) (P62344 whole entry, looked up): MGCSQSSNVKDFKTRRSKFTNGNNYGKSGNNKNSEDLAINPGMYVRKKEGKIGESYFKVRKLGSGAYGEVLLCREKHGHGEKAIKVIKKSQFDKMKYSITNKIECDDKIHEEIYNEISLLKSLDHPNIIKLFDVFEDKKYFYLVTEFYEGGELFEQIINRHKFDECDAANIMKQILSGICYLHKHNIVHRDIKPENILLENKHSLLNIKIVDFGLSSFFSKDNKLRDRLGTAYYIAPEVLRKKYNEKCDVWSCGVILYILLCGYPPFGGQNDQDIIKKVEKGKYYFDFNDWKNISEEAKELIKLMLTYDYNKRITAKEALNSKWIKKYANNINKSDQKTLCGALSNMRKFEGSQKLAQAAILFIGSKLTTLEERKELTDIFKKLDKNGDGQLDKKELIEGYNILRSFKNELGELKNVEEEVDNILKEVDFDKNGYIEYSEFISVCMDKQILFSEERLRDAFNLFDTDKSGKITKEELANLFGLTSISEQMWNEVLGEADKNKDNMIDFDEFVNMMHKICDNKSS
Chain of Plasmodium falciparum protein kinase 6 (PK6, PF3D7_1337100) (Q8IDW1 1-305): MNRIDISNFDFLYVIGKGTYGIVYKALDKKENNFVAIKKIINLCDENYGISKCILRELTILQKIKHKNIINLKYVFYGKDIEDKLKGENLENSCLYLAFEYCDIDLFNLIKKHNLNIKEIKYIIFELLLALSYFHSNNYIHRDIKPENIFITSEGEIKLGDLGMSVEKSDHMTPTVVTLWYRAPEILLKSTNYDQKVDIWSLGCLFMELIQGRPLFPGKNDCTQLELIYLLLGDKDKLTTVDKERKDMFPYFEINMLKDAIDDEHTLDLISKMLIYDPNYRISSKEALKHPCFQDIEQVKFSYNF
Chain of Protein kinase 7 (PK7), Plasmodium falciparum 3D7 (PF3D7_0213400) (Q7YTF7 1-343): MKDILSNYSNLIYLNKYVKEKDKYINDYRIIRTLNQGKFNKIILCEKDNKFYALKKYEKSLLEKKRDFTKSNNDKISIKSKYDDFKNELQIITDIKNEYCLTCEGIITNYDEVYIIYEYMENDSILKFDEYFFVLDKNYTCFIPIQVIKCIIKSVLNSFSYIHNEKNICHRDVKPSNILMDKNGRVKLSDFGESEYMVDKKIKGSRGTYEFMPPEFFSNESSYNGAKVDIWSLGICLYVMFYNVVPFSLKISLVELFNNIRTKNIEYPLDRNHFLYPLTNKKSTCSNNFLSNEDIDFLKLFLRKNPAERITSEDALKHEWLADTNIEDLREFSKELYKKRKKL
Chain of L-lactate dehydrogenase (Plasmodium falciparum (isolate CDC / Honduras)) (Q27743 whole entry, looked up): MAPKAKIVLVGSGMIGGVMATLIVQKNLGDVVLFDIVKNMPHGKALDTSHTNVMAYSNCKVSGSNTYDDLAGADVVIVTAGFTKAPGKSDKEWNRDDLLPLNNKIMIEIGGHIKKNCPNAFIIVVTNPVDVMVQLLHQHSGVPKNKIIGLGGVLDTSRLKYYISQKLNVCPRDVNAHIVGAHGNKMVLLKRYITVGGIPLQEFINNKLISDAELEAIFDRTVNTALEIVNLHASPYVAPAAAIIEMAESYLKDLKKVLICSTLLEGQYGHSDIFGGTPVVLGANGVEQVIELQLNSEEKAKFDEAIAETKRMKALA

COc1ccc2nccc(N3CCC(CCNCc4ccc5c(n4)NC(=O)CS5)CC3)c2n1
active: growth inhibition [1] 75% | growth inhibition [4] 102%
inactive: inhibition [2] 32% | inhibition [3] -1% | outcome [5] | outcome [6] | outcome [7] | outcome [8]

COc1ccc(CCON2C(N)=NC(N)=NC2(C)C)cc1OC
active: growth inhibition [1] 93% | inhibition [2] 64% | growth inhibition [4] 96%
inactive: inhibition [3] 2% | outcome [5] | outcome [6] | outcome [7] | outcome [8]

COc1cccc(CN2CCC(N3CCc4cc(NC(=O)c5cc(C)on5)ccc43)C2)c1OC (stereo not given)
active: growth inhibition [1] 92% | growth inhibition [4] 93%
inactive: inhibition [2] 9% | inhibition [3] 4% | outcome [5] | outcome [6] | outcome [7] | outcome [8]

CCc1cn2c3c(cc(C(=O)N[C@@H](Cc4ccccc4)[C@H](O)CNCc4ccccc4)cc13)N(C)S(=O)(=O)CC2
inactive: inhibition [2] 3% | inhibition [3] 1% | outcome [5] | outcome [6] | outcome [7] | outcome [8]
active: growth inhibition [1] 99% | growth inhibition [4] 98%

COc1ccc(CNCc2cccc(-c3ccc(-c4nc5ccc(C(F)(F)F)cc5[nH]4)cc3)c2)cc1
active: growth inhibition [1] 95% | growth inhibition [4] 102%
inactive: inhibition [2] 23% | inhibition [3] 0% | outcome [5] | outcome [6] | outcome [7] | outcome [8]

COc1c(CCNCCCCNCCc2cc(Cl)c3ccccc3c2OC)cc(Cl)c2ccccc12
inactive: inhibition [3] -7% | outcome [5] | outcome [6] | outcome [7] | outcome [8]
active: growth inhibition [1] 100% | inhibition [2] 99% | growth inhibition [4] 99%

CN1CCC(NCc2ccc(-c3cccc(S(=O)(=O)NCCc4ccccn4)c3)cc2)CC1
active: growth inhibition [4] 84%
inactive: growth inhibition [1] -8% | inhibition [2] 42% | inhibition [3] -1% | outcome [5] | outcome [6] | outcome [7] | outcome [8]

COc1cc(-c2nc(-c3ccccc3)c(-c3ccc(C(=O)c4ccc(F)cc4)cc3)[nH]2)cc(OC)c1O
inactive: inhibition [2] 0% | inhibition [3] -3% | outcome [5] | outcome [6] | outcome [7] | outcome [8]
active: growth inhibition [1] 100% | growth inhibition [4] 101%

CCc1ccc(C2CCN(CCCCNC(=O)c3ccc(NC(=O)c4ccc(Cl)cc4)cc3)CC2)cc1
active: growth inhibition [1] 63% | growth inhibition [4] 100%
inactive: inhibition [2] 15% | inhibition [3] -3% | outcome [5] | outcome [6] | outcome [7] | outcome [8]

O=C(c1cccc(-c2cccc(-c3nc4ccc(C(F)(F)F)cc4[nH]3)c2)c1)N1CCCCC1CN1CCC(O)C1 (stereo not given)
active: growth inhibition [1] 101% | inhibition [2] 51% | growth inhibition [4] 91%
inactive: inhibition [3] 0% | outcome [5] | outcome [6] | outcome [7] | outcome [8]

NC(=O)CCC(NC(=O)CNC(=O)Nc1cccc(C(F)(F)F)c1)C(=O)O (stereo not given)
active: growth inhibition [1] 93% | growth inhibition [4] 97%
inactive: inhibition [2] 1% | inhibition [3] 4% | outcome [5] | outcome [6] | outcome [7] | outcome [8]

CN1CCN(CCCN(Cc2ccc(-c3cccc(CNCc4ccc5c(c4)OCO5)c3)cc2)C(=O)NCCc2ccccc2)CC1
inactive: inhibition [2] 36% | inhibition [3] 3% | outcome [5] | outcome [6] | outcome [7] | outcome [8]
active: growth inhibition [1] 85% | growth inhibition [4] 98%

C=CCNC(CCCCC)c1ccc(OCCOc2ccc(C(CCCCC)NCC=C)cc2)cc1 (stereo not given)
inactive: growth inhibition [1] 48% | inhibition [3] -6% | outcome [5] | outcome [6] | outcome [7] | outcome [8]
active: inhibition [2] 100% | growth inhibition [4] 88%

O=C(Cn1c(CCc2cccc(F)c2F)nc(=O)c2ccccc21)N(CCN1CCCCC1)Cc1ccc(-c2ccc(C(F)(F)F)cc2)cc1
inactive: inhibition [2] 32% | inhibition [3] 4% | outcome [5] | outcome [6] | outcome [7] | outcome [8]
active: growth inhibition [1] 89% | growth inhibition [4] 101%

CCCCNc1c(C(=O)OCC)c(C)nc2c1[nH]c1ccccc12
active: growth inhibition [1] 58% | growth inhibition [4] 100%
inactive: inhibition [2] -3% | inhibition [3] 3% | outcome [5] | outcome [6] | outcome [7] | outcome [8]

COc1cc(NCC(CN)Cc2ccc3c(c2)OCO3)nc2ccccc12 (stereo not given)
inactive: growth inhibition [1] 6% | inhibition [2] 41% | inhibition [3] 0% | outcome [5] | outcome [6] | outcome [7] | outcome [8]
active: growth inhibition [4] 94%

Cc1noc(C)c1-c1cccc(CNCc2ccc(-c3cccc(-c4nc5c(C)cccc5[nH]4)c3)cc2)c1
inactive: inhibition [2] 24% | inhibition [3] 7% | outcome [5] | outcome [6] | outcome [7] | outcome [8]
active: growth inhibition [1] 94% | growth inhibition [4] 101%

CN(c1ccc(NC(=O)Nc2cc(C(C)(C)C)on2)cc1)c1ccnc(NCCOC(=O)Nc2cc(C(C)(C)C)on2)n1
inactive: inhibition [3] 4% | outcome [5] | outcome [6] | outcome [7] | outcome [8]
active: growth inhibition [1] 54% | inhibition [2] 59% | growth inhibition [4] 102%

Brc1ccsc1-c1nc(NCCC(c2ccccc2)c2ccccc2)no1
active: growth inhibition [1] 81% | growth inhibition [4] 94%
inactive: inhibition [2] 17% | inhibition [3] -5% | outcome [5] | outcome [6] | outcome [7] | outcome [8]

Cc1cccc2[nH]c(-c3ccc(-c4ccc(CNCC5CCCO5)cc4)s3)nc12 (stereo not given)
inactive: inhibition [2] 11% | inhibition [3] -5% | outcome [5] | outcome [6] | outcome [7] | outcome [8]
active: growth inhibition [1] 96% | growth inhibition [4] 100%

CC(C)(C)OC(=O)N[C@@H](Cc1ccccc1)C(=O)Nc1cccc(-c2cccc(NC(=O)[C@H](Cc3ccccc3)NC(=O)OC(C)(C)C)c2)c1
active: growth inhibition [1] 97% | growth inhibition [4] 106%
inactive: inhibition [2] 10% | inhibition [3] 6% | outcome [5] | outcome [6] | outcome [7] | outcome [8]

Nc1c2c(nc3ccc(NC(=O)c4ccc([N+](=O)[O-])cc4)cc13)CCCC2
inactive: inhibition [2] 19% | inhibition [3] 0% | outcome [5] | outcome [6] | outcome [7] | outcome [8]
active: growth inhibition [1] 72% | growth inhibition [4] 102%

O=C(/C=C/c1ccc(Cl)c(Cl)c1)NCCCCCN1CCC(CCNC(=O)/C=C/c2cc(C(F)(F)F)ccc2F)CC1
inactive: growth inhibition [1] 46% | inhibition [2] 25% | inhibition [3] -5% | outcome [5] | outcome [6] | outcome [7] | outcome [8]
active: growth inhibition [4] 98%

CC(C)Sc1nncc(-c2cnnc(SC(C)C)n2)n1
active: growth inhibition [1] 100% | growth inhibition [4] 101%
inactive: inhibition [2] -1% | inhibition [3] 2% | outcome [5] | outcome [6] | outcome [7] | outcome [8]

COC(=O)Cn1c2ccccc2c2c(N)c(C(=O)OC)c(C)nc21
active: growth inhibition [4] 93%
inactive: growth inhibition [1] 1% | inhibition [2] 0% | inhibition [3] 4% | outcome [5] | outcome [6] | outcome [7] | outcome [8]

CC(Cc1ccc(OCCN2CCN(c3cccc(Cl)c3)CC2)cc1)NCC(O)c1cccc(Cl)c1 (stereo not given)
active: growth inhibition [1] 91% | growth inhibition [4] 93%
inactive: inhibition [2] 48% | inhibition [3] 3% | outcome [5] | outcome [6] | outcome [7] | outcome [8]

C=CCOC(=O)N1CCC(CNCc2cccc(-c3ccc(-c4nc5ccc(C(F)(F)F)cc5[nH]4)cc3)c2)C1 (stereo not given)
active: growth inhibition [1] 96% | growth inhibition [4] 102%
inactive: inhibition [2] 28% | inhibition [3] -3% | outcome [5] | outcome [6] | outcome [7] | outcome [8]

Cc1cc2nc(-c3ccc(C(=O)NCCCc4ccccc4)cc3)[nH]c2cc1C
active: growth inhibition [4] 91%
inactive: growth inhibition [1] 5% | inhibition [2] 7% | inhibition [3] -2% | outcome [5] | outcome [6] | outcome [7] | outcome [8]

CC(=O)N(C)c1cccc(C(=O)Nc2ccc(-c3cccc(-c4nc5ccc(C(F)(F)F)cc5[nH]4)c3)cc2)c1
inactive: growth inhibition [1] 10% | inhibition [3] -2% | outcome [5] | outcome [6] | outcome [7] | outcome [8]
active: inhibition [2] 79% | growth inhibition [4] 94%

O=C(C=Cc1ccc(Cl)c(Cl)c1)NCCCCCN1CCC(c2[nH]nc3ccccc23)CC1
inactive: growth inhibition [1] 29% | inhibition [2] 32% | inhibition [3] 0% | outcome [5] | outcome [6] | outcome [7] | outcome [8]
active: growth inhibition [4] 99%

COc1ccc(-c2cc(C(=O)N[C@@H](CC3CCCCC3)C(=O)NCCN3CCCC3)ccc2O)cc1
active: growth inhibition [4] 90%
inactive: growth inhibition [1] 12% | inhibition [2] 12% | inhibition [3] 2% | outcome [5] | outcome [6] | outcome [7] | outcome [8]

O=C(Nc1ccc(-c2cccc(CN3CCC(O)CC3)c2)cc1)c1cccc(Cl)c1
inactive: growth inhibition [1] 14% | inhibition [3] 3% | outcome [5] | outcome [6] | outcome [7] | outcome [8]
active: inhibition [2] 50% | growth inhibition [4] 94%

COc1ccc(-c2ccc(NC(=O)c3cccc(C#N)c3)cc2)cc1CN1CCCC(C(N)=O)C1 (stereo not given)
active: growth inhibition [4] 98%
inactive: growth inhibition [1] 44% | inhibition [2] 12% | inhibition [3] 0% | outcome [5] | outcome [6] | outcome [7] | outcome [8]

Cc1ccc(NC(=O)c2ccc(N3CCN(c4ccncc4)CC3)cn2)cc1F
active: growth inhibition [1] 77% | growth inhibition [4] 98%
inactive: inhibition [2] 2% | inhibition [3] 2% | outcome [5] | outcome [6] | outcome [7] | outcome [8]

Cc1ccc(CNC(=O)[C@H](CCCN)Nc2nc(NCC3CCCCC3)ncc2C)cc1
active: growth inhibition [4] 92%
inactive: growth inhibition [1] 5% | inhibition [2] 1% | inhibition [3] 3% | outcome [5] | outcome [6] | outcome [7] | outcome [8]

COc1ccc(-n2c(=O)c3c(n4c(SC(C)C)nnc24)-c2ccccc2CC32CCCCC2)cc1
inactive: growth inhibition [1] 15% | inhibition [2] -3% | inhibition [3] -1% | outcome [5] | outcome [6] | outcome [7] | outcome [8]
active: growth inhibition [4] 99%

COc1ccc2nccc([C@@H](O)CN3CCC(NCc4cc5c(F)ccc(F)c5[nH]4)CC3)c2c1
active: growth inhibition [1] 67% | growth inhibition [4] 100%
inactive: inhibition [2] 29% | inhibition [3] 0% | outcome [5] | outcome [6] | outcome [7] | outcome [8]

CN(CCN)Cc1ccc(-c2ccc(-c3nc4ccc(F)cc4[nH]3)s2)cc1
inactive: inhibition [2] 31% | inhibition [3] -1% | outcome [5] | outcome [6] | outcome [7] | outcome [8]
active: growth inhibition [1] 81% | growth inhibition [4] 96%

NC(=NCc1ccccc1)Nc1nc(-c2ccc(OCCCn3ccnc3)cc2)cs1
inactive: inhibition [2] 10% | inhibition [3] 2% | outcome [5] | outcome [6] | outcome [7] | outcome [8]
active: growth inhibition [1] 55% | growth inhibition [4] 100%

O=C(Nc1ccc(Cl)cc1)Nc1ccc(Cn2ncc(N3CCCNCC3)c(Cl)c2=O)cc1
active: growth inhibition [4] 85%
inactive: growth inhibition [1] 11% | inhibition [2] 49% | inhibition [3] 1% | outcome [5] | outcome [6] | outcome [7] | outcome [8]
